Test results published in the supplement of paper PMC9262897, “Low-cost anti-mycobacterial drug discovery using engineered E. coli” (Nature Communications, 2022).
Counter-ions that a name gives are not always drawn. ± gives the standard deviation of the averaged measurements.

How the values were obtained:
Experiment in all cases: growth (OD600 after 10 h); higher = more growth (less inhibition)
[1] = tested on: E. coli TESEC Alr+ wild-type control; conditions: compound 0.1 mM; raw OD600 reference: median of DMSO wells 0.241, cell-free background 0.041
Procedure: (§1)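 TESEC Mtb Alr E. coli, or the Alr+ wild-type control, in 384-well plates with Prestwick library compounds at 0.1 mM and 1% DMSO, across arabinose induction levels of 1E3 to 1E7 nM. Growth is read as OD600 after 10 h at 37 °C in triplicate biological replicates.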

E. coli TESEC Mtb Alr [2] = conditions: compound 0.1 mM
Procedure: as §1

E. coli TESEC Mtb Asd = conditions: compound 0.1 mM
Procedure: (§2)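 TESEC E. coli strains in which the native enzyme is deleted and replaced by arabinose-inducible Mtb Asd, DapB, CysH or TrpD, each grown in its selective medium. Strains were screened against the Prestwick library at 0.1 mM and 1% DMSO in 384-well format at low and high arabinose induction. Growth is read as OD600 after 10 h in triplicate.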

E. coli TESEC Mtb DapB = conditions: compound 0.1 mM
Procedure: as §2

[3] = tested on: E. coli TESEC Alr+ wild-type control; conditions: compound 0.1 mM; raw OD600 reference: median of DMSO wells 0.49, cell-free background 0.052
Procedure: (§3)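 TESEC Mtb Alr E. coli (ΔaraC ΔtolC ΔentC Δalr ΔdadX, arabinose-inducible Mtb Alr) or the Alr+ wild-type control strain, grown in defined M9-fructose medium without D-alanine in 96-well plates with Prestwick library compounds at 0.1 mM and 1% DMSO. Low Alr induction is 0.1 µM arabinose and high induction is 10 mM arabinose.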

E. coli TESEC Mtb Alr [4] = conditions: compound 0.1 mM; remark: listed apart in the source
Procedure: as §3

[5] = arabinose 1000 nM, raw OD600 reference: median of DMSO wells 0.294, cell-free background 0.041
[6] = arabinose 10000 nM, raw OD600 reference: median of DMSO wells 0.264, cell-free background 0.041
[7] = arabinose 100000 nM, raw OD600 reference: median of DMSO wells 0.201, cell-free background 0.041
[8] = arabinose 1000000 nM, raw OD600 reference: median of DMSO wells 0.193, cell-free background 0.041
[9] = arabinose 10000000 nM, raw OD600 reference: median of DMSO wells 0.146, cell-free background 0.041
[10] = arabinose induction (level): High, raw OD600 reference: median of DMSO wells 0.331, cell-free background 0.041
[11] = arabinose induction (level): Low, raw OD600 reference: median of DMSO wells 0.417, cell-free background 0.041
[12] = arabinose induction (level): High, raw OD600 reference: median of DMSO wells […], cell-free background 0.041
[13] = arabinose induction (level): Low, raw OD600 reference: median of DMSO wells 0.227, cell-free background 0.041
[14] = arabinose 100 nM, raw OD600 reference: median of DMSO wells 0.413, cell-free background 0.052
[15] = arabinose 10000000 nM, raw OD600 reference: median of DMSO wells […], cell-free background 0.052

SMILES	growth [1]	growth (E. coli TESEC Mtb Alr [2]; [5])	growth (E. coli TESEC Mtb Alr [2]; [6])	growth (E. coli TESEC Mtb Alr [2]; [7])	growth (E. coli TESEC Mtb Alr [2]; [8])	growth (E. coli TESEC Mtb Alr [2]; [9])	growth (E. coli TESEC Mtb Asd; [10])	growth (E. coli TESEC Mtb Asd; [11])	growth (E. coli TESEC Mtb DapB; [12])	growth (E. coli TESEC Mtb DapB; [13])	growth [3]	growth (E. coli TESEC Mtb Alr [4]; [14])	growth (E. coli TESEC Mtb Alr [4]; [15])
CO[C@H]1C[C@H](O[C@H]2[C@H](C)[C@@H](O[C@@H]3O[C@H](C)C[C@H](N(C)C)[C@H]3OC(C)=O)[C@@H](C)C[C@@]3(CO3)C(=O)[C@H](C)[C@@H](OC(C)=O)[C@@H](C)[C@@H](C)OC(=O)[C@@H]2C)O[C@@H](C)[C@@H]1OC(C)=O [Troleandomycin]	0.0738 ± 0.00081	0.0647 ± 0.0085	0.0495 ± 0.0021	0.0702 ± 0.0019	0.04923 ± 0.00025	0.0672 ± 0.00087	0.15 ± 0.012	0.145 ± 0.0075	0.165 ± 0.0054	0.156 ± 0.0093	0.0617 ± 0.0015	0.112 ± 0.02	0.0707 ± 0.017
CCOC(=O)OC(C)OC1=C(C(=O)Nc2ccccn2)N(C)S(=O)(=O)c2ccccc21 (centres undefined) [Ampiroxicam]	0.228 ± 0.015	0.27 ± 0.0052	0.255 ± 0.0083	0.183 ± 0.018	0.165 ± 0.007	0.157 ± 0.0076	0.237 ± 0.034	0.339 ± 0.033	0.206 ± 0.024	0.266 ± 0.048	0.582 ± 0.1	0.415 ± 0.01	0.293 ± 0.019
O=C1Cc2cc(CCN3CCN(c4nsc5ccccc45)CC3)c(Cl)cc2N1 [Ziprasidone  Hydrochloride]	0.133 ± 0.0045	0.174 ± 0.008	0.249 ± 0.0058	0.195 ± 0.0098	0.179 ± 0.0086	0.201 ± 0.0095	0.418 ± 0.051	0.363 ± 0.035	0.222 ± 0.027	0.308 ± 0.076	0.427 ± 0.011	0.378 ± 0.0087	0.338 ± 0.013
COC(=O)Nc1nc2cc(C(=O)c3ccc(F)cc3)ccc2[nH]1 [Flubendazol]	0.249 ± 0.026	0.307 ± 0.032	0.2591 ± 0.00086	0.197 ± 0.028	0.191 ± 0.0051	0.141 ± 0.0081	0.43 ± 0.019	0.491 ± 0.029	0.2 ± 0.01	0.231 ± 0.03	0.6 ± 0.078	0.414 ± 0.018	0.435 ± 0.011
COc1ccc(C(=O)NCc2cccnc2)cc1C(=O)NCc1cccnc1 [Picotamide monohydrate]	0.234 ± 0.013	0.264 ± 0.034	0.258 ± 0.0067	0.189 ± 0.02	0.161 ± 0.0041	0.132 ± 0.0031	0.256 ± 0.042	0.41 ± 0.037	0.189 ± 0.0065	0.228 ± 0.034	0.453 ± 0.033	0.4272 ± 0.0023	0.321 ± 0.024
CCOC(=O)c1ccc(OC(=O)CCCCCNC(=N)N)cc1 [Gabexate mesilate]	0.15 ± 0.014	0.179 ± 0.0036	0.158 ± 0.0034	0.109 ± 0.0039	0.0891 ± 0.0033	0.14 ± 0.0019	0.135 ± 0.015	0.147 ± 0.017	0.177 ± 0.0061	0.16 ± 0.011	0.495 ± 0.029	0.396 ± 0.013	0.123 ± 0.0081
O=C1CCc2ccc(OCCCCN3CCN(c4cccc(Cl)c4Cl)CC3)cc2N1 [Aripiprazole]	0.171 ± 0.013	0.243 ± 0.021	0.298 ± 0.02	0.15 ± 0.005	0.1175 ± 0.001	0.159 ± 0.006	0.21 ± 0.022	0.391 ± 0.036	0.177 ± 0.011	0.213 ± 0.021	0.418 ± 0.077	0.0572 ± 0.0048	0.0531 ± 0.0021
Cc1ccc(NC(=O)c2ccc(CN3CCN(C)CC3)cc2)cc1Nc1nccc(-c2cccnc2)n1 [Imatinib]	0.171 ± 0.0085	0.23 ± 0.0032	0.241 ± 0.00089	0.141 ± 0.009	0.119 ± 0.0081	0.161 ± 0.0024	0.185 ± 0.02	0.334 ± 0.063	0.185 ± 0.011	0.217 ± 0.02	0.455 ± 0.046	0.4192 ± 0.0028	0.241 ± 0.018
